Data: the supplement of paper PMC6522484
± gives the standard deviation of the averaged measurements.

How the values were obtained:
DLD1 [1] = assay: cell viability (CellTiter-Glo) relative to plate median (fraction of plate median); higher = more viable cells; settings: 5 µM; treatment time 24 h; reporter: 7TFP
In short: (§1)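 Stable lentiviral TCF/Wnt firefly luciferase reporters (7TFP or TCF4/Wnt) were present in the colorectal cancer cell lines used. These cells received library compounds at a final 5 µM for 24 h, and parallel plates were read for firefly luciferase or CellTiterGlo luminescence. Each well was normalised to the plate median, and the value reported is the mean of two independent replicates.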

HCT116 = assay: as above; settings: 5 µM; treatment time 24 h; reporter: TCF4/Wnt
In short: as §1

SW480 [2] = assay: as above; settings: 5 µM; treatment time 24 h; reporter: 7TFP
In short: as §1

DLD1 [3] = assay: TCF/Wnt firefly luciferase reporter signal relative to plate median (fraction of plate median); higher = higher Wnt reporter signal; settings: 5 µM; treatment time 24 h; reporter: 7TFP
In short: as §1

SW480 [4] = assay: as above; settings: 5 µM; treatment time 24 h; reporter: 7TFP
In short: as §1

SMILES	cell viability (DLD1 [1])	cell viability (HCT116)	cell viability (SW480 [2])	TCF/Wnt firefly luciferase reporter signal (DLD1 [3])	TCF/Wnt firefly luciferase reporter signal (SW480 [4])
CC(=O)O[C@H]1C[C@@H](O)C(C)(C)[C@@H]2C[C@@H](OC(C)=O)[C@]3(C)[C@H](CC[C@@]4(C)[C@@H](c5ccoc5)OC(=O)[C@H]5O[C@@]534)[C@@]12C	1.04 ± 0.069	0.947 ± 0.066	0.945 ± 0.016	1.04 ± 0.067	0.978 ± 0.011
O=C(O)c1ccccc1Nc1cccc(C(F)(F)F)c1	0.967 ± 0.0099	0.934 ± 0.042	0.95 ± 0.011	0.96 ± 0.057	1.07 ± 0.064
COc1cc([C@@H]2c3cc4c(cc3[C@@H](O[C@@H]3O[C@@H]5CO[C@@H](C)O[C@H]5[C@H](O)[C@H]3O)[C@H]3COC(=O)[C@H]23)OCO4)cc(OC)c1O	1.03 ± 0.028	0.895 ± 0.12	1.03 ± 0.042	0.815 ± 0.14	0.879 ± 0.12
CC(=O)OCC(=O)[C@@]1(O)CC[C@H]2[C@@H]3CCC4=CC(=O)C=C[C@]4(C)[C@H]3[C@@H](O)C[C@@]21C	0.992 ± 0.04	0.864 ± 0.1	0.936 ± 0.0042	1.08 ± 0.11	1.11 ± 0.092
COc1ccc(NS(=O)(=O)c2ccc(N)cc2)nn1	0.99 ± 0.057	1.09 ± 0.042	1.02 ± 0.032	1.12 ± 0.19	0.914 ± 0.14
C#C[C@]1(O)CC[C@H]2[C@@H]3CCC4=CC(=O)CC[C@@H]4[C@H]3CC[C@@]21C	1.15 ± 0.085	0.9935 ± 0.0092	1.04 ± 0.064	0.847 ± 0.27	0.931 ± 0.03
Cc1nnc(NS(=O)(=O)c2ccc(N)cc2)s1	1.01 ± 0.016	1.04 ± 0.028	1.01 ± 0.15	0.957 ± 0.04	0.981 ± 0.056
CCCCOc1cc(CC2CNC(=O)N2)ccc1OC (stereo not given)	0.999 ± 0.016	0.921 ± 0.081	0.912 ± 0.011	1.015 ± 0.0071	1.04 ± 0.19
CC(C)C[C@@H]1NC(=O)[C@H](CCCN)NC(=O)[C@H](C(C)C)NC(=O)[C@H](Cc2ccc(O)cc2)N[C@@H](CCC(=O)O)C(=O)N[C@@H](CC(N)=O)C(=O)[C@@H](Cc2ccccc2)NC(=O)[C@H](Cc2ccccc2)NC(=O)[C@@H]2CCCN2C(=O)[C@@H](Cc2ccccc2)NC1=O	0.894 ± 0.091	0.71 ± 0.072	0.486 ± 0.082	0.685 ± 0.041	0.469 ± 0.1
Cc1c(C(=O)O)c(O)cc2c1C(=O)c1c(O)c([C@@H]3O[C@H](CO)[C@@H](O)[C@H](O)[C@H]3O)c(O)c(O)c1C2=O	0.97 ± 0.032	1.01 ± 0.089	0.9855 ± 0.0078	1.08 ± 0.17	1.07 ± 0.14
COC1=C(OC)C(=O)C(C/C=C(\C)CC/C=C(\C)CC/C=C(\C)CC/C=C(/C)CC/C=C(\C)CC/C=C(\C)CC/C=C(\C)CC/C=C(\C)CC/C=C(\C)CCC=C(C)C)=C(C)C1=O	1.02 ± 0.035	0.993 ± 0.067	1.115 ± 0.0071	0.98 ± 0.057	0.923 ± 0.15
COc1cc(O)c2c(=O)cc(C)oc2c1CC=C(C)C	1.04 ± 0.057	1.06 ± 0.078	1.04 ± 0.035	0.91 ± 0.04	0.991 ± 0.15
COc1ccc2c(c1)OCc1c-2oc2cc(OC)ccc12	1.05 ± 0.085	1.01 ± 0.021	1 ± 0.051	1.09 ± 0.064	1.035 ± 0.0071
CC(=O)[C@@]1(O)CC[C@H]2[C@@H]3CCC4=CC(=O)CC[C@]4(C)[C@H]3CC[C@@]21C	0.947 ± 0.12	0.926 ± 0.063	0.922 ± 0.12	1.035 ± 0.0071	1.02
CC(C)C[C@@H](NC(=O)[C@H](C)NC(=O)CNC(=O)[C@@H](NC=O)C(C)C)C(=O)N[C@@H](C)C(=O)N[C@@H](C(=O)N[C@H](C(=O)N[C@H](C(=O)N[C@@H](Cc1c[nH]c2ccccc12)C(=O)N[C@H](CC(C)C)C(=O)N[C@@H](Cc1c[nH]c2ccccc12)C(=O)N[C@H](CC(C)C)C(=O)N[C@@H](Cc1c[nH]c2ccccc12)C(=O)N[C@H](CC(C)C)C(=O)N[C@@H](Cc1c[nH]c2ccccc12)C(=O)NCCO)C(C)C)C(C)C)C(C)C	0.939 ± 0.13	0.903 ± 0.061	0.613 ± 0.072	0.885 ± 0.043	0.488 ± 0.077
Nc1ncnc2c1ncn2[C@@H]1O[C@H](CO)[C@@H](O)[C@H]1O	1.06 ± 0.014	1.06 ± 0.09	1.04 ± 0.035	1.07 ± 0.17	1.15 ± 0.028
CC(=O)Nc1ccccc1	0.977 ± 0.02	0.97 ± 0.043	0.966 ± 0.0042	1.05 ± 0.11	0.975 ± 0.028
CC(=O)OCC(=O)[C@H]1CC[C@H]2[C@@H]3CCC4=CC(=O)CC[C@]4(C)[C@H]3CC[C@]12C	0.952 ± 0.082	0.961 ± 0.13	0.974 ± 0.0014	1.11 ± 0.05	0.93 ± 0.059
CCC(=O)OCC(=O)[C@@]1(OC(=O)CC)[C@@H](C)C[C@H]2[C@@H]3CCC4=CC(=O)C=C[C@]4(C)[C@@]3(Cl)[C@@H](O)C[C@@]21C	0.958 ± 0.0057	0.982 ± 0.11	1.01	0.94 ± 0.044	0.941 ± 0.018
CN[C@@H]1[C@@H](O)[C@@H](O[C@@H]2[C@@H](O)[C@H](O[C@H]3OC(CN)=CC[C@H]3N)[C@@H](N)C[C@H]2N)OC[C@]1(C)O	1.04	0.9635 ± 0.0092	1.07 ± 0.042	0.933 ± 0.17	0.97 ± 0.085
CO[C@H]1C[C@@H]2CC[C@@H](C)[C@@](O)(O2)C(=O)C(=O)N2CCCC[C@H]2C(=O)O[C@H]([C@H](C)C[C@@H]2CC[C@@H](O)[C@H](OC)C2)CC(=O)[C@H](C)/C=C(\C)[C@@H](O)[C@@H](OC)C(=O)[C@H](C)C[C@H](C)/C=C/C=C/C=C/1C	1.18 ± 0.028	0.976 ± 0.049	1.35 ± 0.11	0.838 ± 0.15	1.2 ± 0.21
CN1CCCN=C1COC(=O)C(O)(c1ccccc1)C1CCCCC1 (stereo not given)	1 ± 0.15	1.15 ± 0.12	1.05 ± 0.042	1.08 ± 0.042	1.065 ± 0.0071
CCCCC1C(=O)N(c2ccccc2)N(c2ccc(O)cc2)C1=O (stereo not given)	0.923 ± 0.015	0.873 ± 0.038	0.898 ± 0.028	1.21 ± 0.057	1.02 ± 0.05
COc1cc(C(=O)NCCCCCC(=O)O)cc(OC)c1OC	0.981 ± 0.015	0.921 ± 0.044	1.01 ± 0.014	0.865 ± 0.023	0.902 ± 0.046
O=c1oc2c(O)c(O)cc3c(=O)oc4c(O)c(O)cc1c4c23	1.03 ± 0.028	1.125 ± 0.0071	1.11 ± 0.028	0.971 ± 0.055	1.045 ± 0.0071
COC[C@H]1O[C@@H](OC2OC[C@@H]3O[C@]4(O[C@H]3[C@H]2OC(=O)C(C)C)O[C@H](C)[C@@](O)(C(C)=O)[C@@H]2OCO[C@H]24)[C@@H](OC)[C@@H](O)[C@@H]1O[C@@H]1O[C@H](C)[C@H](OC)[C@H](O[C@H]2C[C@@]3(C)OC4(C[C@@H](O)[C@H](O[C@H]5C[C@@H](O)[C@H](OC(=O)c6c(C)c(Cl)c(O)c(Cl)c6OC)[C@@H](C)O5)[C@@H](C)O4)O[C@@H]3[C@@H](C)O2)[C@H]1O (stereo not given in full) [Avilamycin A]	0.977 ± 0.033	1.02 ± 0.042	0.991 ± 0.042	1.03 ± 0.028	1.03 ± 0.078
O=C(O)CCCCCCCCCCCC[C@@H]1C=CCC1	1 ± 0.055	1.03 ± 0.058	0.966 ± 0.1	1.15 ± 0.014	1 ± 0.096
